# Cycloheximide cs – counter-screen for Shiga toxin inhibitors: cycloheximide protein synthesis inhibition; cell reporter, cycloheximide protein synthesis inhibition counterscreen; max response, %; 300,000 tested, 12% active; in the data active = max response mostly above about 13%, no sharp cut-off; inactive = mostly below about 14%; also: read at 38.3 µM for the half of the compounds with a filed dose; 0% is about no effect
# Pf growth 96h – P. falciparum growth inhibition at 96 hour, primary screen for plastid delayed-death inhibitors; P. falciparum luciferase reporter growth, 96 h; Potency, µM (series often up to 28.7 µM), for inactives: at the highest dose activity change, negative = inhibition, usual class: inhibitors; 320,000 tested, 6.9% active; AID 504834; also: potency is read from the fitted curve at half-maximal effect; % is scaled to controls: 0 for no effect and ±100 for the full control effect
#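 Luminescence readout: decreased luciferase signal marks inhibited growth of reporter-expressing P. falciparum in infected red cells (2% hematocrit, 0.05% parasitemia final), exposed to compound two generations (96 h, 37 C, 5% CO2).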
# Pf growth 48h – P. falciparum growth inhibition at 48 hours (one generation); Potency, µM (series often up to 28.7 µM), inactives show top-dose activity change, negative = inhibition, usual class: inhibitors; P. falciparum luciferase growth in erythrocytes, 48 h; 310,000 tested, 5.9% active; also: potency is read from the fitted curve at half-maximal effect; % is scaled to controls: 0 for no effect and ±100 for the full control effect
#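 Compounds are pin-transferred into medium, infected erythrocytes (2% hematocrit, 0.1% parasitemia final) are added, and plates sit one parasite generation at 37 C in 5% CO2. Detection reagent is then added and luminescence measured.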
# NS1 inh – blocks influenza NS1 protein function; Potency, µM (titrated, usually from 46.1 µM), for the others: at the top dose activity, positive = more growth; 270,000 tested, 0.4% active; calls by dose curve; also: potency is read from the fitted curve at half-maximal effect; actives are rising curves; nearly all actives have a fitted effect of over 50% in size
#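 Compounds were scored for reversing the slow growth caused by influenza A NS1 in S. cerevisiae, measured by optical density at 600 nm. Assay medium contained 2% galactose at pH 6.0; NS1-free yeast of the same strain were the positive control.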
# Shiga inhibitor – blocks Shiga toxin action in Vero cells. 290,000 tested, 9.2% active. Vero cells, Shiga toxin protein synthesis inhibition reporter. AID 2315. inhibition, % at 38.7 µM; in the data active = inhibition mostly above about 28%, no sharp cut-off; inactive = mostly below about 43%; also: 0% is about no effect
# Active calls of the source: *; i = inactive; ? = inconclusive; . = no result given; [ ] = remark or other dose. Sampled rows, rich in hits. Any-hit rate of the full collection: about 21%. Unless noted, calls follow the shape of the dose curve; as a rule, active = well fitted inhibition curve with a large enough effect; inconclusive = small, poorly fitted or top-dose-only effect, or another doubt; inactive = no such curve, though single readings can be large or run the other way.
SMILES,Cycloheximide cs,Pf growth 96h,Pf growth 48h,NS1 inh,Shiga inhibitor
COc1ccc(C2CC(c3ccccc3)=NN2C(=O)COC(=O)c2cc(S(=O)(=O)N3CCOCC3)ccc2F)cc1 (stereo unspecified),-3,11%,-3%,?,9
COc1ccccc1NC(=O)Cn1cncc1-c1ccc([N+](=O)[O-])cc1,6,-6%,-11%,14%,-6
Cc1ccc(NC(=O)CCn2c(=O)c3cccn3c3ccccc32)c(C)c1,-3,13µM*,?,-7%,-9
CN(C)S(=O)(=O)c1ccc(C(=O)OCn2nnc3ccccc3c2=O)cc1,-1,11%,-1%,-10%,-2
Cc1ccc(NC(=S)c2ccccc2)cc1,35*,0%,113%,-2%,14*
CC(C)C(c1nnnn1CC1CCCO1)N1CCN(C2CCCC2)CC1 (stereo unspecified),-5,13µM*,6%,-15%,-12
COc1cc(/C=C/C(=O)O)cc(S(=O)(=O)N2CCN(S(=O)(=O)c3ccc(Cl)cc3)CC2)c1OC,-2,?,-28%,13%,-2
CCO[C@H]1O[C@@H]([C@H](COCc2ccccc2)OCc2ccccc2)[C@@H](OCc2ccccc2)[C@H]1O,.,4.5µM*,6.4µM*,.,.
O=C(Nc1cccc([N+](=O)[O-])c1)c1ccccc1,18*,128%,95%,-31%,30
CCOC(=O)c1cn(CC)c2cc(N3CCSCC3)c(F)cc2c1=O,-5,-2%,0.93µM*,-4%,2
O=[N+]([O-])c1cc(CN2CCC(O)CC2)ccc1Cl,3,15%,-12%,.,-6
Cc1nn(CCCC(=O)NCc2ccccc2)c(=O)c2nn(-c3ccccc3)c(C)c12,-1,-2%,?,-7%,-4
Cc1ccc(N(CC(=O)NC(C)(C)C)C(=O)CCC(=O)Nc2nccs2)c(C)c1,-4,-14%,-22%,18%,-4
O=C(CCC(=O)N1CCOc2ccccc21)Nc1cc(F)ccc1F,-2,?,2%,-13%,-2
CCCc1nc2ccc(NC(C)=O)cc2c(=O)n1Cc1ccccc1Cl,-1,-20%,?,-22%,-14
CCn1cc(CN2CCCC(C(=O)Nc3cccc(-c4cc5ccccc5[nH]4)c3)C2)cn1 (stereo unspecified),8,86%,10µM*,16%,-1
COc1ccc(NC(=O)NCCN2CCc3ccccc3C2)cc1,-2,?,1%,4%,13
Cc1ccn(CCC(=O)N2CCc3ccccc32)n1,25*,2%,16%,-7%,26
C=CN1CCCC1=O,-2,.,.,.,-10
Cc1cc(OCC(=O)NNC(=O)c2cccc(F)c2)ccc1Cl,.,-11%,7%,.,.
NC(=O)C1CCN(C(=O)c2cc3ccccc3cc2O)CC1,.,60%,20%,.,.
COc1ccccc1NC(=O)Cc1noc(CN(C)Cc2cccs2)n1,-4,5.9µM*,-22%,-12%,-7
CCOC(=O)N1CCC(Nc2ncnc3c2cnn3-c2ccc(Cl)cc2)CC1,54*,.,91%,-4%,120*
CC1(c2ccccc2)CC(C)(C)N(C(=O)CSc2nnc(N)s2)c2ccccc21 (stereo unspecified),-6,5.2µM*,?,-8%,-10
COc1ccc(OC)c(NC(=O)[C@@]2(CC(=O)O)CC(/C=C/c3ccccc3)=NO2)c1,-3,18%,10%,8%,1
SMILES,Cycloheximide cs,Pf growth 96h,Pf growth 48h,NS1 inh,Shiga inhibitor
COc1ccccc1-n1c(=O)c(C#N)c(-c2ccc([N+](=O)[O-])cc2)c2cc(C(=O)c3ccccc3O)cnc21,2,1.9µM*,2.6µM*,22%,3
C[N+]1(C)CCC(=C(c2ccccc2)c2ccccc2)CC1,.,5.9µM*,4.1µM*,.,.
COc1ccc(C2c3ccc(O)cc3Oc3ncn4nc(-c5cccnc5)nc4c32)cc1OC (stereo unspecified),9,4.1µM*,5.2µM*,7%,-7
O=C(CSc1nnc(NC(=O)c2ccc(F)cc2)s1)NC1CCCC1,1,-13%,34%,-8%,4
Cc1cccc(C)c1NC(=O)CC12CCCN1CCC2,.,6µM*,-9%,.,.
Cc1c(C(=O)N2CCOCC2)oc2c1C(=O)CC(C)(C)C2,-2,12µM*,3%,5%,-13
CC1(c2ccccc2)ON(c2ccccc2C(F)(F)F)C1=O (stereo unspecified),.,?,4.1µM*,.,.
N=c1c2c(ncn1CCCO)Oc1cc(O)ccc1C2c1ccccc1 (stereo unspecified),-4,?,?,2%,24
Cc1ccccc1Cn1nc(C)c(NC(=O)c2noc3c2CC(C(C)(C)C)CC3)c1C (stereo unspecified),-3,68%,?,-88%,-3
CN(C(=S)Nc1ccccc1)c1ccccc1,-3,-3%,6%,8%,-8

# Bioassay records (PubChem)
